According to PubChem BioAssay (NCATS):
Values joined by “and” are separate entries in the source; they are usually repeats but may differ in a detail not shown here. Identical values can stand only once. Results filed as inconclusive are left out. Active and inactive are the calls of the source. The call rests on the fitted dose curve; in most records, active means well fitted curve in the direction sought with a large enough effect; inconclusive means small, poorly fitted or top-dose-only effect, or another doubt; inactive means no such curve, though single readings can be large; an effect the other way counts as inactive or inconclusive.

Assays:
[1] = biological target: Phospholipid hydroperoxide glutathione peroxidase GPX4 (Homo sapiens) (UniProt P36969); experiment: Primary qHTS Assay for Inhibitors of Recombinant Selenoprotein Glutathione Peroxidase 4 (GPX4) (AID 1845192); conditions: recombinant GPX4, GR-coupled NADPH fluorescence, 15 min; series mostly up to 50 µM; further: nearly all actives have a fitted effect of over 65% in size
Sequence of Phospholipid hydroperoxide glutathione peroxidase GPX4 (Homo sapiens) (P36969 whole entry, looked up): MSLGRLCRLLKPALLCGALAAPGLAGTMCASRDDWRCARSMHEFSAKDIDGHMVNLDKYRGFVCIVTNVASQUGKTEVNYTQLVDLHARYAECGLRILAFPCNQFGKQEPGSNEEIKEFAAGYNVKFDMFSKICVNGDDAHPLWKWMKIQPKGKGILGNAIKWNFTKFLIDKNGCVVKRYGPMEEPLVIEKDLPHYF
Procedure, shortened: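 GR-coupled readout: 100 nM GR, 1 mM GSH, 0.5 mM NADPH; NADPH fluorescence (ex 340/em 450 nm) read at t=0 and after 15 min RT. GPX4 200 nM, preincubated 30 min with compound; substrate 0.5 mM CHP.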

[2] = biological target: Luciferin 4-monooxygenase (Photinus pyralis) (UniProt P08659); experiment: Primary firefly luciferase (FLuc) qHTS assay for identification of artifact compounds. (AID 1845220); conditions: purified firefly luciferase, luminescence, 5 min; series mostly up to 54.1 µM; further: nearly all actives have a fitted effect of over 60% in size
Procedure, shortened: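 In this counter-screen for luciferase artifacts, test compounds met substrate (10 uM each luciferin and ATP) before 10 nM enzyme started the reaction. Light output was measured 5 min later.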

[3] = Primary fluorescence-based thiol-reactive (MSTI) qHTS assay for identification of artifact compounds. (AID 1845221); conditions: MSTI thiol-reactivity probe, 1 h; series mostly up to 53.8 µM;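 further: thiol-reactive compounds lower the probe fluorescence signal; nearly all actives have a fitted effect of over 65% in size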
Procedure, shortened: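 Thiol-reactive compounds detected by quenching of 4 uM MSTI fluorescence (525/598 nm) after 1 h room-temperature dark incubation in PBS pH 7.4, 2% DMSO. qHTS titration; percent inhibition Hill-fitted against Acetyl-MSTI/MSTI controls.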

[4] = Primary redox qHTS assay for identification of artifact compounds. (AID 1845223); conditions: Amplex Red/HRP redox cycling with DTT, fluorescence; series mostly up to 53.8 µM;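 further: 0% = DMSO and 100% = reference compound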
Procedure, shortened: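 Amplex Red (25 uM) and HRP (250 mU/mL) in HBSS, with compounds for 15 min, then 250 uM DTT for 30 min, room temperature, dark. Fluorescence 525/598 nm read; normalized to DMSO and 10 uM DA3003; Hill fit.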

[5] = qHTS profiling for inhibitors of Plasmodium falciparum proliferation (AID 504749); further: nearly all actives have a fitted effect of over 60% in size; further: potency means the concentration at half of the fitted maximal effect;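 on activity, negative = inhibition: 0% = DMSO vehicle and full inhibition = artemisinin control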; conditions: P. falciparum in erythrocytes, SYBR Green DNA, 72 h
Procedure, shortened: (§1)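 P. falciparum-infected erythrocytes (0.3% parasitemia, 2.5% hematocrit final) were exposed to compounds for 72 h at 37 C in 5% CO2, then lysed with SYBR Green buffer overnight at room temperature; parasite DNA fluorescence was normalized to artemisinin and DMSO controls.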

3D7 = experiment: as above; conditions: P. falciparum in erythrocytes, SYBR Green DNA, 72 h; series mostly up to 28.7 µM
Procedure, shortened: as §1

7G8 = experiment: as above; conditions: P. falciparum in erythrocytes, SYBR Green DNA, 72 h; series mostly up to 28.7 µM
Procedure, shortened: as §1

AA1029 = experiment: as above; conditions: P. falciparum in erythrocytes, SYBR Green DNA, 72 h; series mostly up to 28.7 µM
Procedure, shortened: as §1

[6] = biological target: Cytochrome P450 3A4 (Homo sapiens) (UniProt P08684); experiment: qHTS for inhibitors of CYP3A4 against the NCATS DSHEA and TCM libraries (AID 1919971); conditions: recombinant CYP3A4 enzyme activity, luminescence qHTS; series mostly up to 34.1 µM;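 further: on the % scale 0 is the no-effect control and ±100 the full control effect; inhibition lowers luminescence from luciferin made by CYP3A4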
Sequence of Cytochrome P450 3A4 (Homo sapiens) (P08684 whole entry, looked up): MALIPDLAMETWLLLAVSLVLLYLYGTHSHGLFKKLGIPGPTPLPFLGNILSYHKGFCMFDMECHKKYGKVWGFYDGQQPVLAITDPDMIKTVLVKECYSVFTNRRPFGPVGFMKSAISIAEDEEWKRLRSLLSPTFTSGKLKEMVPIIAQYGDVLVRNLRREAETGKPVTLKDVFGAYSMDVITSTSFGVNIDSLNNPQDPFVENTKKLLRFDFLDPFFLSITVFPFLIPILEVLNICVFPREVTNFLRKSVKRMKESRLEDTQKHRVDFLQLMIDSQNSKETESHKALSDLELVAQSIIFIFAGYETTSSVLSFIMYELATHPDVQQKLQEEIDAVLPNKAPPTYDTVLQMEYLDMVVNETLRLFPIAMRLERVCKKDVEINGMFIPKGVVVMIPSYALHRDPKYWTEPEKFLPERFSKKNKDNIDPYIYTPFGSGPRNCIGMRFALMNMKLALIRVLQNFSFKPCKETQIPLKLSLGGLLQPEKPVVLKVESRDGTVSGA
Procedure, shortened: (§2)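 Light output from converted D-luciferin reports remaining CYP activity. Compounds preincubate with enzyme and substrate for 15 min; NADPH regeneration (1x final) runs the reaction for 30-45 min.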

[7] = biological target: Cytochrome P450 2D6 (Homo sapiens) (UniProt P10635); experiment: qHTS for inhibitors of CYP2D6 against the NCATS DSHEA and TCM libraries (AID 1919972); conditions: CYP2D6 enzymatic inhibition, luminescence qHTS; series mostly up to 34.1 µM; further: on the % scale 0 is the no-effect control and ±100 the full control effect
Sequence of Cytochrome P450 2D6 (Homo sapiens) (P10635 whole entry, looked up): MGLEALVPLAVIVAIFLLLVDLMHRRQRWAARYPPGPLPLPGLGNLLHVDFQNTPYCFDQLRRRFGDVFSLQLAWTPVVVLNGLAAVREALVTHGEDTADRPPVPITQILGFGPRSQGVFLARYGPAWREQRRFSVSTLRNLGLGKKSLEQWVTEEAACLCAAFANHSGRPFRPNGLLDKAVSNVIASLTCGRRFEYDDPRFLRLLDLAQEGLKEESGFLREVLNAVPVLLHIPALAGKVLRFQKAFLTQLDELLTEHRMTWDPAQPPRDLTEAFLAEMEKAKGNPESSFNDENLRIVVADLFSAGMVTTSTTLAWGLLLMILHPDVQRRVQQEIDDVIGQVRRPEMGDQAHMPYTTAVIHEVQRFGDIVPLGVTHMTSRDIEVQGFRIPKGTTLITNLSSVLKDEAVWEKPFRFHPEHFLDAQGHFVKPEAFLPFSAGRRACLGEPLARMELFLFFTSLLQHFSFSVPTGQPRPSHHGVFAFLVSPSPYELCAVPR
Procedure, shortened: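 Steps: enzyme plus luciferin substrate dispensed; test substances pinned; 15 min RT; 1x NADPH regenerating solution added, 30–45 min RT protected from light; detection reagent, 30 min RT; luminescence measured. Minus-enzyme wells as background.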

[8] = biological target: Cytochrome P450 2C19 (Homo sapiens) (UniProt P33261); experiment: qHTS for inhibitors of CYP2C19 against the NCATS DSHEA and TCM libraries (AID 1919974); conditions: CYP2C19 enzyme inhibition, luminescence qHTS;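 further: luminescence from luciferin released by CYP2C19 oxidation of a pro-luciferin substrate; potency means the concentration at half of the fitted maximal effect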
Sequence of Cytochrome P450 2C19 (Homo sapiens) (P33261 whole entry, looked up): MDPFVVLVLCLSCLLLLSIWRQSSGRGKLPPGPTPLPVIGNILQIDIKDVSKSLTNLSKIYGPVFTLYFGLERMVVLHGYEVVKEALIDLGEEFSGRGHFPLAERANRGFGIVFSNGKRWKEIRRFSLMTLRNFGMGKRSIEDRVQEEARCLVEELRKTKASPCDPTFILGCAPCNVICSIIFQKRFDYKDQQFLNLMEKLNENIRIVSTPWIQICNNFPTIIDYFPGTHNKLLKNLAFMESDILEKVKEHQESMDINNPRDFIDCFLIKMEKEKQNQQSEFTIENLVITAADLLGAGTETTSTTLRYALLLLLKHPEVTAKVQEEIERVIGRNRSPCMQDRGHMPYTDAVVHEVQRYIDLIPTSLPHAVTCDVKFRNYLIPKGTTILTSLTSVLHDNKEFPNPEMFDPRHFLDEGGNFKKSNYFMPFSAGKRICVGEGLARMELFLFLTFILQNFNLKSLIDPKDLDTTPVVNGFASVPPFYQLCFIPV
Procedure, shortened: as §2

[9] = KB-3-1 P-gp reporter qHTS against the NCATS DSHEA and TCM libraries (AID 1919975); conditions: KB-3-1 parental cells, CellTiter-Glo luminescence viability, 72 h; series mostly up to 26.1 µM; further: 0% is about no effect
Procedure, shortened: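 CellTiter-Glo luminescence viability readout; KB-3-1 parental cells, 500/well, attached ~4 h, then compound for ~72 h, 37C, 5% CO2. Bortezomib intraplate control.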

[10] = qHTS Counterscreen for compound interference against the NCATS DSHEA and TCM libraries (AID 1919978); conditions: firefly luciferase detection reagent interference, luminescence;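 further: compounds preincubated with 1 µM D-luciferin or buffer before detection reagent; % of control where 0% means no effect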
Procedure, shortened: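 Luminescence counterscreen for detection-kit interference: compounds at 19.5 nM–39.8 uM final, 15 min RT with 1 uM D-luciferin or buffer only; detection reagent added, 30 min RT, then read.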

[11] = Dual reporter qHTS for agonist of Pregnane X Receptor (hPXR) against the NCATS DSHEA and TCM libraries: Fluorescence readout (AID 1920058); conditions: PXR dual reporter cells; series mostly up to 40 µM; further: 0% is about no effect
Procedure, shortened: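 Measures viability of the PXR reporter HepG2 line by protease-substrate fluorescence (405/540 nm), taken 1 h after CellTiter-Fluor addition. Substances are tested as concentration series over a ~24 h exposure, with rifampicin as agonist control.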

[12] = biological target: Nuclear receptor subfamily 1 group I member 2 (Homo sapiens) (UniProt O75469); experiment: Dual reporter qHTS for antagonist of Pregnane X Receptor (hPXR) against the NCATS DSHEA and TCM libraries: Luminescence Readout (AID 1920060); conditions: hPXR dual reporter cells, luciferase luminescence, antagonist mode; series mostly up to 40 µM;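 further: HepG2 cells carrying hPXR luciferase reporter stimulated with rifampicin at 2 µM; 0% is about no effect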
Sequence of Nuclear receptor subfamily 1 group I member 2 (Homo sapiens) (O75469 whole entry, looked up): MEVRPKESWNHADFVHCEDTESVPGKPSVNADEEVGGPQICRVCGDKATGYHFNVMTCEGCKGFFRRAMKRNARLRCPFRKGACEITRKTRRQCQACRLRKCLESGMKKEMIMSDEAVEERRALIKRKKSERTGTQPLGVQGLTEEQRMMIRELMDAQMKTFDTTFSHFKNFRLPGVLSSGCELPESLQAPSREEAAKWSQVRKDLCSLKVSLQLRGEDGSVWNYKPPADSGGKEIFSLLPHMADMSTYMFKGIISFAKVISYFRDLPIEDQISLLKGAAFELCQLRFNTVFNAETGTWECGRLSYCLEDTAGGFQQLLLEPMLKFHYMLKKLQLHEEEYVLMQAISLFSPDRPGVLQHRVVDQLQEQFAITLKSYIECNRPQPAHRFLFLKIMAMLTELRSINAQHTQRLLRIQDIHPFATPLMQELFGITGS
Procedure, shortened: (§3)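 hPXR-Luc HepG2 cells exposed 24 h at 37 C to compounds with 2 uM rifampicin in antagonist mode; luciferase luminescence measured by ONE-Glo, with CellTiter-Fluor viability read beforehand.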

[13] = Dual reporter qHTS for antagonist of Pregnane X Receptor (hPXR) against the NCATS DSHEA and TCM libraries: Fluorescence Readout (AID 1920061); conditions: PXR dual reporter cells, antagonist mode; series mostly up to 40 µM; further: 0% is about no effect
Procedure, shortened: as §3

[14] = tested on: Nanoluciferase (engineered Oplophorus gracilirostris luciferase); experiment: Primary Nanoluciferase (NLuc) qHTS assay for identification of artifact compounds. (AID 1845222); conditions: NLuc-conditioned medium, Nano-Glo luminescence, 5 min; series mostly up to 54.1 µM;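 further: NLuc secreted into diluted conditioned medium of S16 cells; 0% = DMSO and -100% = no enzyme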
Procedure, shortened: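 Using secreted nanoluciferase in S16 culture medium (0.22 um filtered, 1:55 dilution), compounds were preincubated 15 min at RT. Signal was generated with Nano-Glo reagent (1:100) over 5 min.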

[15] = at 28.7 µM (top of the series), parasite line A
[16] = at 28.7 µM (top of the series), parasite line B

CC1(C)[C@@H](O[C@H]2O[C@H](C(=O)O)[C@@H](O)[C@H](O)[C@H]2O[C@@H]2O[C@H](C(=O)O)[C@@H](O)[C@H](O)[C@H]2O)CC[C@]2(C)[C@H]3C(=O)C=C4[C@@H]5C[C@@](C)(C(=O)O)CC[C@]5(C)CC[C@@]4(C)[C@]3(C)CC[C@@H]12
inactive: Potency [1] | Potency [2] | outcome [3] | outcome [4]

O=C(Nc1ccc(C(=O)O)c(O)c1)c1ccccc1
inactive: activity, negative = inhibition [5, 15] -20.7% | activity, negative = inhibition [5, 16] -1.01% | Potency (3D7) | Potency (7G8) | Potency (AA1029)

CC(=O)[C@]1(O)Cc2c(O)c3c(c(O)c2[C@@H](O[C@H]2C[C@H](N)[C@H](O)[C@H](C)O2)C1)C(=O)c1c(O)cccc1C3=O
active: Potency ([5]; parasite line A) 7.08 µM | Potency ([5]; parasite line B) 12.6 µM | Potency (3D7) 3.16 µM | Potency (7G8) 1.12 µM | Potency (AA1029) 7.08 µM

C[S+](CC[C@H](N)C(=O)O)C[C@H]1O[C@@H](n2cnc3c(N)ncnc32)[C@H](O)[C@@H]1O (some centres not stated)
inactive: outcome [6] | outcome [7] | outcome [9] | max response [10] -4.63% | outcome [11] | outcome [12] | outcome [13] | Potency (3D7) | Potency (7G8)
active: Potency [8] 3.98 µM

CN1[C@@H]2CC[C@H]1CC(OC(=O)C(CO)c1ccccc1)C2 (some centres not stated)
inactive: Potency [1] | Potency [2] | outcome [3] | Potency [14] | outcome [4] | activity, negative = inhibition [5, 15] -2.42% | Potency (3D7) | Potency (7G8) | Potency (AA1029)

COC(=O)C1=C(C)NC(C)=C(C(=O)OCC(C)C)C1c1ccccc1[N+](=O)[O-] (configuration not stated)
active: Potency ([5]; parasite line A) 11.2 µM | Potency ([5]; parasite line B) 10 µM | Potency (7G8) 3.16 µM

O=C(O)Cc1ccc(-c2ccccc2)cc1
inactive: activity, negative = inhibition ([5]; at 12.8 µM (top of the series), parasite line A) 2.72% | activity, negative = inhibition ([5]; at 12.8 µM (top of the series), parasite line B) -2.57% | Potency (3D7) | Potency (7G8) | Potency (AA1029)

Cc1ccccc1CNc1ncnc2c1ncn2C1OC(CO)C(O)C1O (configuration not stated)
inactive: activity, negative = inhibition [5, 15] 17.8% | activity, negative = inhibition [5, 16] -2% | Potency (3D7) | Potency (7G8) | Potency (AA1029)

Oc1c(Br)cc(Br)c2cccnc12
inactive: activity, negative = inhibition [5, 15] -4.99% | activity, negative = inhibition [5, 16] -18.5% | Potency (3D7) | Potency (AA1029)

CN1CCN(c2cc3c(nn2)Oc2ccccc2N3C)CC1
inactive: activity, negative = inhibition [5, 15] 11.3% | activity, negative = inhibition [5, 16] 1.64% | Potency (3D7) | Potency (7G8) | Potency (AA1029)

C#CC1(O)CC[C@H]2[C@@H]3CCC4=CCCC[C@@H]4[C@H]3CC[C@@]21C (some centres not stated)
inactive: Potency [1]

CC1(C)C[C@@H]1C(=O)N/C(=C\CCCCSC[C@H](N)C(=O)O)C(=O)O
inactive: activity, negative = inhibition [5, 15] 10.1% | activity, negative = inhibition [5, 16] -12.7% | Potency (3D7) | Potency (7G8) | Potency (AA1029)

O=C1CN(/N=C/c2ccc(-c3ccc([N+](=O)[O-])cc3)o2)C(=O)N1
inactive: activity, negative = inhibition [5, 15] -11.3% | activity, negative = inhibition [5, 16] -1.58% | Potency (AA1029)

O=C(O)/C=C/C(O)c1ccc(Cl)cc1 (configuration not stated)
inactive: activity, negative = inhibition [5, 15] 0.108% | activity, negative = inhibition [5, 16] 10.3% | Potency (3D7) | Potency (7G8) | Potency (AA1029)

C=CC(C)=C[C@@]1(C)SC(=O)C(C)=C1O
inactive: Potency [1]

Cc1nc2ccccc2n1Cc1ccc(Cl)cc1
inactive: Potency (3D7)
active: Potency ([5]; parasite line A) 12.6 µM

O=C(O)COc1ccc(C(=O)c2cccs2)c(Cl)c1Cl
inactive: activity, negative = inhibition [5, 15] 17.6% and 6.75% | activity, negative = inhibition [5, 16] 6.94% and 2.12% | Potency (3D7) | Potency (7G8) | Potency (AA1029)

Cc1cc(O)c2ccccc2c1O
inactive: Potency [1] | activity, negative = inhibition [5, 15] 7.28% | activity, negative = inhibition [5, 16] -10.1% | Potency (AA1029)
active: Potency (3D7) 12.6 µM
